In PubChem BioAssay (Tox21) one finds Potency and activity change, negative = cytotoxicity data, which are given here for 40 compounds.

Inconclusive results are not listed. A call without a number means that no potency is given here. Active and inactive are the calls of the source. The call rests on the fitted dose curve; in most records, active means well fitted cell-killing curve with a large enough effect in the repeat runs; inconclusive means weak or mixed curves, or effect the other way; inactive means no such curve, though single readings can be large or run the other way.

The test in a line: qHTS assay to identify small molecule agonists of the RXR signaling pathway - cell viability counter screen (AID 1159529). Further: nearly all actives have a fitted effect of over 50% in size. As to conditions: RXR-alpha-bla HEK293T viability, CellTiter-Glo, 16 h; series mostly up to 76.8 µM. An excerpt: National Center for Advancing Translational Sciences [NCATS]
NIH Chemical Genomics Center [NCGC]
U.S. Environmental Protection Agency [EPA]
National Institutes of Environmental Health Sciences [NIEHS]
National Toxicology Program [NTP]
U.S. Food and Drug Administration [FDA]
The Retinoid X receptor (RXR), a nuclear hormone receptor expressed in liver, spleen, placenta, epidermis, central nervous system. These receptors are able to form homo and heterodimers with other nuclear receptors and due to this heterodimerizing ability, RXR functions as master regulators producing diverse physiological effects. Three subtypes of RXR exist; alpha, beta and gamma. Retinoid X receptor alpha (RXR-alpha) has potential roles in metabolic signaling pathways, skin alopecia, dermal cysts, cardiac development, insulin sensitization etc. Therefore screening environmental chemicals on RXR-alpha signaling can be used for the studies focused on such therapeutic applications. For quantification of RXR-alpha ligands signaling, GeneBLAzer RXR alpha-UAS-bla HEK 293T (Life Technologies, Carlsbad, CA) cells containing a beta-lactamase reporter-gene under control of Retinoid X receptor-alpha response element were used to screen Tox21 10K library. The cytotoxicity of the Tox21 compound library against the RXR-alpha HEK 293T cell line was tested in parallel by measuring cell viability using CellTiter-Glo assay (Promega Corporation, Madison, WI) in the same wells.
Tox21 Assay Protocol Summary:
RXR-alpha HEK 293T cells were dispensed at 2,000 cells/6 uL of assay medium containing 2% charcoal-stripped FBS using a Multidrop Combi (ThermoFisher Scientific, Waltham, MA) dispenser. The assay was performed in black wall/clear-bottom 1536-well plates (Greiner Bio-One North America Inc. Monroe, NC). Tetraoctyl ammonium bromide was used as a positive control in the cytotoxicity screen. After the assay plates were incubated at 37 C and 5% CO2 for 5 hr, 23 nL of compounds dissolved in DMSO, positive control or DMSO only were transferred to the assay plate by a Pintool station (Kalypsys, San Diego, CA). The assay plates were incubated at 37 C and 5% CO2 for 16 hr. One uL of LiveBLAzer B/G FRET substrate (Life Technologies) was added using a Flying Reagent Dispenser (FRD) (Aurora Discovery, San Diego, CA) and the plates were incubated at room temperature for 2 hr. Fluorescence intensity (405 nm excitation, 460/530 nm emission) was measured using an Envision plate reader (PerkinElmer, Shelton, CT). For cytotoxicity, 4 uL/well of CellTiter-Glo reagent was added into the assay plates using an FRD. After 30 min incubation at room temperature, the luminescence intensity was measured using a ViewLux plate reader (PerkinElmer).
A general note: Quantitative high-throughput screening tests each substance at several concentrations.
Consider `CCCOc1ccccc1-c1nc2n[nH]nc2c(=O)[nH]1`, for which the Potency result was “inactive”. Still for that read-out and setting: to `O=c1[nH]c(=O)n([C@H]2O[C@H](CO)[C@@H](O)[C@@H]2O)cc1/C=C\Br` belongs “inactive”. With `CC12CCC(CC1=O)C2(C)C` (stereo not given), the Potency result was “inactive”.

As to `C#CC(O)CCCCC` (stereo not given), the Potency result is “inactive”. The same measure, in the same setting: to `CC(C)CCOC(=O)CC(C)C` belongs “inactive”. With `C1COCCO1`, the Potency result was “inactive”. Turning to `CC(C)c1cccc(O)c1`, the Potency result was “inactive”. `Cc1ccc(N)cc1[N+](=O)[O-]`: the Potency result is “inactive”. Still for that read-out and setting: to `CC1(C)OC(=O)Nc2ccc(Br)cc21` belongs “inactive”; to `O=C(O)c1ccc[n+]([O-])c1`, “inactive”. Still for that read-out and setting: to `CCn1c(=O)c2c(nc(/C=C/c3ccc(OC)c(OC)c3)n2C)n(CC)c1=O` belongs “inactive”; to `C=C(C)C(=O)NCCC[N+](C)(C)C`, “inactive”. Still for that read-out and setting: to `O=C1CC2(CCCC2)CC(=O)N1` belongs “inactive”; to `Nc1ccc2cc(S(=O)(=O)O)ccc2c1`, “inactive”. As for `Cc1cc(C)cc(OCC2CNC(=O)O2)c1` (stereo not given), the Potency result was “inactive”. Same read-out and setting: to `Cc1onc(-c2ccccc2)c1-c1ccc(S(N)(=O)=O)cc1` belongs “inactive”; to `[O-][N+](=Nc1ccccc1)c1ccccc1`, “inactive”. Still for that read-out and setting: for `CC(=O)CCc1ccc(O)cc1` the value was “inactive”; for `COC(=O)CCCC(=O)O`, “inactive”. On to `CCO[Si](C)(OCC)OCC`, for which the Potency entry is “inactive”.

`CCO[Si](CCCN=C=O)(OCC)OCC`: the Potency result was “inactive”. `CN(C)C(=O)Nc1ccccc1`: the Potency entry is “inactive”. Same read-out and setting: to `OC/C=C/c1ccccc1` belongs “inactive”. Still for that read-out and setting: for `Oc1ccc2c(c1)OC[C@@H](N1CCC(O)(c3ccc(F)cc3)CC1)[C@H]2O` the value was “inactive”; for `CCN1CCN(c2cc3c(cc2F)c(=O)c(C(=O)O)cn3C2CC2)CC1`, “inactive”.

With `CC(C)[N+](C)(C)CC(O)COc1cccc2ccccc12` (stereo not given), the Potency result was “inactive”. As for `CC(=O)c1ccc(C)cc1`, the Potency entry is “inactive”. Same read-out and setting: for `CC(C)=CCC/C(C)=C/C(=O)O` the value was “inactive”; for `CO`, “inactive”. Still for that read-out and setting: to `CCc1cc(S(=O)(=O)O)c2cc(C(C)C)cccc1-2` belongs “inactive”; to `CC(C)=CC(=O)O`, “inactive”; to `C/C=C1\C(=O)C[C@H]2[C@@H]3CCC4=CC(=O)CC[C@]4(C)[C@H]3CC[C@]12C`, “inactive”.

`CCC(=O)Nc1cccc(N)c1`: the Potency result is “inactive”. Same read-out and setting: to `O=S(=O)(O)c1ccccc1O` belongs “inactive”; to `Cn1cnc2c(=O)[nH]c(N)nc21`, “inactive”.

On to `CCCCC=O`, for which the Potency result was “inactive”. For `C1CCCCCCCCCCC1`, the activity change, negative = cytotoxicity was 1.49% [at 15.8 µM] (inactive). For the compound `COc1ccc2cc(C=O)ccc2c1`, the Potency result is “inactive”.

Consider `c1ccc2cnncc2c1`, for which the Potency entry is “inactive”. `C[C@H](O)C(=O)Nc1c(I)c(C(=O)NC(CO)CO)c(I)c(C(=O)NC(CO)CO)c1I`: the Potency result is “inactive”.
